PubChem BioAssay AID1159580 (chemical genetic matrix, 2015)
“And” between values parts separate entries of the source, which are not always exact repeats. Identical values can stand only once. The whole screen tested about 5,500 compounds, of which about 2,000 (36%) were called active. Not shown: some 18% with an inconclusive outcome. No stated cut-off is given here; in the data, active means normalized growth mostly below about 0.91 (no sharp cut-off); inconclusive means no clear call, values can overlap the other calls; inactive means mostly above about 0.92. The list shows a part of the results.

Test: chemical genetic growth profiling, strain panel (AID 1159580);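 further: tested at 20 µM; growth read once vehicle control cultures reached saturation at 30 °C; 1 = growth at the plate median or of vehicle wells; lower values mean less growth of the strain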
Conditions: S. cerevisiae deletion strains, growth OD

Measured: normalized growth

O=C(CCc1ccc(O)cc1)c1c(O)cc(O)cc1O
inactive: locus YAL013W, strain DEP1, hits give low values 1.01 | locus YAL021C, strain ccr4, hits give low values 0.998 | locus YAL026C, strain drs2, hits give low values 1 | locus YAL030W, strain snc1, hits give low values 1.01 | locus YAL040C, strain CLN3, hits give low values 1.05 | locus YBL061C, strain skt5, hits give low values 1.02 | locus YBR009C, strain hhf1, hits give low values 0.992 | locus YBR021W, strain FUR4, hits give low values 1.03 | locus YBR023C, strain chs3, hits give low values 0.999 | locus YBR171W, strain sec66, hits give low values 1.02 | locus YBR229C, strain ROT2, hits give low values 0.991 | locus YBR231C, strain swc5, hits give low values 1.01 | locus YBR279W, strain paf1, hits give low values 1.01 | locus YCL011C, strain gbp2, hits give low values 1.02 | locus YCL016C, strain dcc1, hits give low values 1.01 | locus YCL029C, strain bik1, hits give low values 1 | locus YCL061C, strain MRC1 (second series), hits give low values 1.01 | locus YCL061C, strain MRC1, hits give low values 0.99 | locus YCL069W, strain vba3, hits give low values 1.02 | locus YCR088W, strain abp1, hits give low values 1.02 | locus YDL005C, strain med2, hits give low values 1.02 | locus YDL035C, strain GPR1, hits give low values 1.01 | locus YDL040C, strain nat1, hits give low values 0.997 | locus YDL074C, strain BRE1, hits give low values 0.987 | locus YDL101C, strain DUN1, hits give low values 1.01 | locus YDL134C, strain PPH21, hits give low values 1.01 | locus YDL185W, strain tfp1, hits give low values 1.01 | locus YDL192W, strain arf1, hits give low values 1.01 | locus YDR001C, strain nth1, hits give low values 1.02 | locus YDR069C, strain doa4, hits give low values 0.978 | locus YDR101C, strain arx1, hits give low values 1.02 | locus YDR137W, strain rgp1, hits give low values 1.11 | locus YDR150W, strain NUM1, hits give low values 1 and 0.988 | locus YDR159W, strain sac3, hits give low values 1.04 | locus YDR162C, strain NBP2, hits give low values 0.989 | locus YDR195W, strain ref2 1 | locus YDR297W, strain sur2, hits give low values 1 | locus YDR318W, strain mcm21, hits give low values 1.04 | locus YDR334W, strain swr1, hits give low values 1 | locus YDR335W, strain msn5, hits give low values 1.01 | locus YDR363W, strain ESC2, hits give low values 0.977 | locus YDR388W, hits give low values 1.01 | locus YDR392W, strain spt3, hits give low values 1 | locus YDR502C, strain sam2, hits give low values 0.994 | locus YEL003W, strain gim4, hits give low values 1.01 | locus YEL037C, strain rad23, hits give low values 1 | locus YEL061C, strain CIN8 (second series), hits give low values 1.02 | locus YEL061C, strain CIN8, hits give low values 0.997 | locus YER002W, strain NOP16, hits give low values 1.02 | locus YER015W, strain faa2, hits give low values 1 | locus YER016W, strain bim1, hits give low values 1.01 | locus YER110C, hits give low values 1.01 | locus YER111C, strain swi4, hits give low values 1.01 | locus YER155C, strain BEM2 (second series), hits give low values 1 | locus YER155C, strain BEM2, hits give low values 1.01 | locus YER167W, strain BCK2, hits give low values 1.02 | locus YFR010W, strain ubp6, hits give low values 0.992 | locus YGL078C, strain dbp3, hits give low values 1.01 | locus YGL086W, strain mad1, hits give low values 1.01 | locus YGL167C, strain pmr1, hits give low values 1.01 | locus YGL173C, strain kem1, hits give low values 1.02 | locus YGL227W, strain vid30, hits give low values 1.02 | locus YGL240W, strain doc1, hits give low values 1.01 | locus YGL248W, strain PDE1, hits give low values 1 | locus YGL253W, strain hxk2, hits give low values 1.02 | locus YGR078C, strain PAC10, hits give low values 0.987 and 1.01 | locus YGR135W, strain pre9, hits give low values 0.998 | locus YGR229C, strain SMI1, hits give low values 0.979 | locus YHR013C, strain ard1, hits give low values 0.99 | locus YHR027C, strain rpn1, hits give low values 1.01 | locus YHR030C, strain SLT2, hits give low values 1 and 0.997 | locus YHR079C, strain IRE1 (second series), hits give low values 1 | locus YHR079C, strain IRE1, hits give low values 0.983 | locus YHR094C, strain hxt1, hits give low values 0.999 | locus YHR129C, strain ARP1, hits give low values 0.998 | locus YHR142W, strain chs7, hits give low values 1.01 | locus YHR200W, strain rpn10, hits give low values 1.02 | locus YIL066C, strain RNR3, hits give low values 1.01 | locus YIL073C, strain SPO22, hits give low values 1.1 | locus YIL125W, strain kgd1, hits give low values 1.03 | locus YIR030C, strain dcg1, hits give low values 1.01 | locus YJL092W, strain hpr5, hits give low values 1.01 | locus YJL095W, strain BCK1 (second series), hits give low values 1.01 | locus YJL095W, strain BCK1, hits give low values 0.994 and 0.99 | locus YJL115W, strain asf1, hits give low values 1.02 | locus YJL129C, strain trk1, hits give low values 1.05 | locus YJL134W, strain LCB3, hits give low values 1.01 | locus YJL154C, strain vps35, hits give low values 1.02 | locus YJL164C, strain tpk1, hits give low values 0.984 | locus YJL166W, strain qcr8, hits give low values 1.01 | locus YJL168C, strain set2, hits give low values 0.995 | locus YJL187C, strain SWE1 (second series), hits give low values 0.995 | locus YJL187C, strain SWE1, hits give low values 1.02 | locus YJR043C, strain POL32, hits give low values 0.997 | locus YJR066W, strain TOR1, hits give low values 0.948
